From the supplement of paper PMC10849652
Targets with a hit are over-represented here; the source holds about 7,900 in all. About 0.6% of all pairs of compound and target were hits. Values without a mark were called inactive.

These targets were tested with CS(=O)(=O)c1ccc(-c2cnc(N)c(C(=O)Nc3ccccc3)n2)cc1 (assay: log2 fold change, soluble protein after heating vs DMSO (PISA); higher = thermal stabilisation; K562 cells, 10 uM, 30 min; active = over 0.2 and 3.5 SD of the protein, either way, in both replicates (recomputed)).
Method in brief: (§1)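 Soluble protein was defined as the supernatant after 21,000xg for 90 min. It came from K562 cells at 2×10^6 cells/mL given 10 μM compound for 30 min, heated in aliquots for 3 min across 48°C-58°C, pooled, and extracted in PBS with 0.5% NP-40 at 4°C, and was quantified by TMTpro 16plex LC-MS/MS with equalised channel sums. Thermal stability against control samples, from duplicates, is reported as log2 fold change.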

Sequence of UniProt Q32MZ4 (Q32MZ4 whole entry, looked up): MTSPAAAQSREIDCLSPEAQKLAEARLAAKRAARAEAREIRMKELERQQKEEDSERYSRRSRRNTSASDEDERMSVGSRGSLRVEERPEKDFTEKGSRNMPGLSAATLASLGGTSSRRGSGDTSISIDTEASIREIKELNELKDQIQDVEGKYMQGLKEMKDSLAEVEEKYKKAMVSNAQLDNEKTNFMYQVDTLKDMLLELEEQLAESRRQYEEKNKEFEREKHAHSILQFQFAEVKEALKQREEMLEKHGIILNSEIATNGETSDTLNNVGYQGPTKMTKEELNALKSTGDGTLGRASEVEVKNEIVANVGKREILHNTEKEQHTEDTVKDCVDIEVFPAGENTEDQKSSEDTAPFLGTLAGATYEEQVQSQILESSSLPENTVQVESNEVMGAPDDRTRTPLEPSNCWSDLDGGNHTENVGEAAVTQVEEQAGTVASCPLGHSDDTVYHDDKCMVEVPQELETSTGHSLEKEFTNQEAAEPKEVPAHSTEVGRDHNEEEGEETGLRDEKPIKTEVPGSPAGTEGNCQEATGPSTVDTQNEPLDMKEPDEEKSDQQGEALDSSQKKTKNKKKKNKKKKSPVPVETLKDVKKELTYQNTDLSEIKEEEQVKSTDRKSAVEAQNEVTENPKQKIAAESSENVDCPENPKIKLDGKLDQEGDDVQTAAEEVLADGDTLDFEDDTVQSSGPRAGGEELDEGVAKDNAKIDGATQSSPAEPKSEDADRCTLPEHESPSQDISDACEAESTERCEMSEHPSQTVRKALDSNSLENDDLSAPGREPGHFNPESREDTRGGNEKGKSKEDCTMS
Sequence of UniProt Q9Y5V3 (Q9Y5V3 whole entry, looked up): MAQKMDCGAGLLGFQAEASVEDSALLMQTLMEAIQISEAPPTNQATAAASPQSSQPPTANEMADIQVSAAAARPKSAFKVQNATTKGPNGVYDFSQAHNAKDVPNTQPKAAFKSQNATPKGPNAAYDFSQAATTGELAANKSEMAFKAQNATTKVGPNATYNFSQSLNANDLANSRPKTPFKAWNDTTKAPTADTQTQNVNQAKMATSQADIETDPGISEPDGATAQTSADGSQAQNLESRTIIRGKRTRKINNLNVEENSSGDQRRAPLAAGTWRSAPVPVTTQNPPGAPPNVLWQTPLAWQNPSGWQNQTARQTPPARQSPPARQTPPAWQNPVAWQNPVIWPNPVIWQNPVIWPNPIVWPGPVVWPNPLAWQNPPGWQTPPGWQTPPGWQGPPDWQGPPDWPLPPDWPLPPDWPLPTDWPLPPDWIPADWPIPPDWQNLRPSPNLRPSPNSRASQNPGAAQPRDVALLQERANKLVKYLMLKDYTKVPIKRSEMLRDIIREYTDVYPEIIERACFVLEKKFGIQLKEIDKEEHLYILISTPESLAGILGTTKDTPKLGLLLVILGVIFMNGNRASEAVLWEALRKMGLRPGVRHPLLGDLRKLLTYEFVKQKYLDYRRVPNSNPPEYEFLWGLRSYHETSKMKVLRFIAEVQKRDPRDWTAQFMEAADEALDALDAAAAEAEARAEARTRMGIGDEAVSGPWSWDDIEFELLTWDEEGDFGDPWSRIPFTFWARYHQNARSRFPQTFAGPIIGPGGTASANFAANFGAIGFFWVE
Sequence of UniProt Q9Y4K4 (Q9Y4K4 whole entry, looked up): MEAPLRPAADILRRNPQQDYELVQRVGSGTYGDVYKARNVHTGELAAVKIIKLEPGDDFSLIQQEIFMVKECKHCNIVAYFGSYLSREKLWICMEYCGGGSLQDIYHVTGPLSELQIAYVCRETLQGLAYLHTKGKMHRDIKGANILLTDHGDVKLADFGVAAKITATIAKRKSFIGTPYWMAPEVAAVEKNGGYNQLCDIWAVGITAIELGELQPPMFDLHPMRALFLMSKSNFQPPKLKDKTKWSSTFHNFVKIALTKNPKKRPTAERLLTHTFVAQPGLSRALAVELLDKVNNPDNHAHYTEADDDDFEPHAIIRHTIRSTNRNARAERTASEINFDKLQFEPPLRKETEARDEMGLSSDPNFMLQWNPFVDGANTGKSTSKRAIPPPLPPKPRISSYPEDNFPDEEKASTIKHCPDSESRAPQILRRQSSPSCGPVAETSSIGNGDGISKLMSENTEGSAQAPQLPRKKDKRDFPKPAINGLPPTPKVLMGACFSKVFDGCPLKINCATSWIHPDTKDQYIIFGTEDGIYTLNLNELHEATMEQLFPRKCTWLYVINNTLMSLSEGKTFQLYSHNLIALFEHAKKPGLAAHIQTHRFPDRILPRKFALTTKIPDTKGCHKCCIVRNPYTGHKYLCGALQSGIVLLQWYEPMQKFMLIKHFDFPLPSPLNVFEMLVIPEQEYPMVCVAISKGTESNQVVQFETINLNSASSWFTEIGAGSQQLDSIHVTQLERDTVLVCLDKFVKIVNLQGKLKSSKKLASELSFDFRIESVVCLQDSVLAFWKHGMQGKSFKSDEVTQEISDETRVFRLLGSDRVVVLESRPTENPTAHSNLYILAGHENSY
Sequence of UniProt P13473 (P13473 whole entry, looked up): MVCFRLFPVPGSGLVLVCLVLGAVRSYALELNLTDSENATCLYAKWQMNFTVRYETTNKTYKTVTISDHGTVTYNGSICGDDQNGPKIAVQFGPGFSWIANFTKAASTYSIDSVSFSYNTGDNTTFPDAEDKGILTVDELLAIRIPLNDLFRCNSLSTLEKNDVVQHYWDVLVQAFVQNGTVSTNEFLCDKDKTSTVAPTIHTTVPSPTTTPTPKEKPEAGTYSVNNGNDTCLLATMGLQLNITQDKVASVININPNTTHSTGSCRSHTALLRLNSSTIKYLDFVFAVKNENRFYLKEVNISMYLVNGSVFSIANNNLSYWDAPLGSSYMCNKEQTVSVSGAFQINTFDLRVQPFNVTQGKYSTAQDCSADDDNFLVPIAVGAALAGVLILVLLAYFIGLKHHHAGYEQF
Sequence of UniProt Q9NUN5 (Q9NUN5 whole entry, looked up): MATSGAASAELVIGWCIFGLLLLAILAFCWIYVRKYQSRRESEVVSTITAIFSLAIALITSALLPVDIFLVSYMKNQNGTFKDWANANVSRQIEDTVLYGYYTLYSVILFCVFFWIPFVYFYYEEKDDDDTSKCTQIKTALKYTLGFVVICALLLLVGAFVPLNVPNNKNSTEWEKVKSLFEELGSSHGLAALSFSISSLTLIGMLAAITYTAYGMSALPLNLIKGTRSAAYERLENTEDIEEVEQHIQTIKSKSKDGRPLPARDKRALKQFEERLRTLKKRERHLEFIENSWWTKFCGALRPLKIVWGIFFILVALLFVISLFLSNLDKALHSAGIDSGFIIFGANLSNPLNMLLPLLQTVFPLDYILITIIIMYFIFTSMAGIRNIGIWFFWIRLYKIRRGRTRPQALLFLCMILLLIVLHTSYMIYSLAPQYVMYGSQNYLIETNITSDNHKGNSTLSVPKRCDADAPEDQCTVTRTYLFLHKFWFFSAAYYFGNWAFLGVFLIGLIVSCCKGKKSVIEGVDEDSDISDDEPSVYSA
Sequence of UniProt Q9NQX7 (Q9NQX7 whole entry, looked up): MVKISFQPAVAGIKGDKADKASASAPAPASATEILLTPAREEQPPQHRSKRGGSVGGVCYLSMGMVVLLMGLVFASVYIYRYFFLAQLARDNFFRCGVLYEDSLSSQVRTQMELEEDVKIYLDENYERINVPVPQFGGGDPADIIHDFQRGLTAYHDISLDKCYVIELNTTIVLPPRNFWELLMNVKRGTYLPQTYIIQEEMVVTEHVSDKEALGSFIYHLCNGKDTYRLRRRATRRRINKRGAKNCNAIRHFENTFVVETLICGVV
Sequence of UniProt Q9H3U5 (Q9H3U5 whole entry, looked up): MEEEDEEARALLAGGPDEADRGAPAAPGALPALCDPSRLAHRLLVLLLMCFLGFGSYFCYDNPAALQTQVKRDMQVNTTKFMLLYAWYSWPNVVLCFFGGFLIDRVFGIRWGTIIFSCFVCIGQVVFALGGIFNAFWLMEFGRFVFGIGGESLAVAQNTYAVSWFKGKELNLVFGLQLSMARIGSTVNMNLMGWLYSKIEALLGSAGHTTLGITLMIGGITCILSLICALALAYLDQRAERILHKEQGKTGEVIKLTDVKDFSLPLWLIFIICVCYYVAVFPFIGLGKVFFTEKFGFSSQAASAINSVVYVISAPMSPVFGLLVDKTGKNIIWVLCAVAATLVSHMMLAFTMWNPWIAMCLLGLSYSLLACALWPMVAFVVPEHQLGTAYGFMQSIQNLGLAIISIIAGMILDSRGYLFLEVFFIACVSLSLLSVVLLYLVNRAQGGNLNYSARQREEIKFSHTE
Sequence of UniProt Q8NHS3 (Q8NHS3 whole entry, looked up): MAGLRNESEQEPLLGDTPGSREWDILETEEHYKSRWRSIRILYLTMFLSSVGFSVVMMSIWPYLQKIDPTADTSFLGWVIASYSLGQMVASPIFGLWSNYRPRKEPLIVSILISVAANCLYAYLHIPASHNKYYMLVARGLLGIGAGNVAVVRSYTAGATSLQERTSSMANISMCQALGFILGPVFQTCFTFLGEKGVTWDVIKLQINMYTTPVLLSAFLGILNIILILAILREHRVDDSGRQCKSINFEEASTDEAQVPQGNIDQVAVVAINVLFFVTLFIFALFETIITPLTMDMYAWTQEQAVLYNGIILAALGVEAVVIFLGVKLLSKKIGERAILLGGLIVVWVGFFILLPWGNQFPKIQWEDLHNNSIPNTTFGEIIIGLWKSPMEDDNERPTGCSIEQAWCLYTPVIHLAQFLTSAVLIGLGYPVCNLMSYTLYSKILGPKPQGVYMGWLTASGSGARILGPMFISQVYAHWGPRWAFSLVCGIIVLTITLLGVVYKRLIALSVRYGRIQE
Sequence of UniProt Q8WYH8 (Q8WYH8 whole entry, looked up): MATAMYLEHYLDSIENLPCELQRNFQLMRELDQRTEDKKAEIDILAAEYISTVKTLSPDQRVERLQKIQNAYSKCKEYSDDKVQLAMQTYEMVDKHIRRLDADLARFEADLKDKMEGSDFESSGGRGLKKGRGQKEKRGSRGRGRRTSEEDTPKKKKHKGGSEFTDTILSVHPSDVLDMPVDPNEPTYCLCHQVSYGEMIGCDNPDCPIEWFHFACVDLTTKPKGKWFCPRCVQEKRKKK

Target | log2 fold change
IKZF1 isoform 2 (UniProt Q13422) | 0.081
MFAP3 (UniProt P55082) | -0.012
KMT5A (UniProt Q9NQR1) | 0.018
LAPTM4B (UniProt Q86VI4) | 0.012
MAP4K2 (UniProt Q12851) | -0.032
MAP4K4 isoform 6 (UniProt O95819) | -0.019
MAGED1 isoform 2 (UniProt Q9Y5V3) | -0.012
ITM2C (UniProt Q9NQX7) | 0.117
MAP4K5 (UniProt Q9Y4K4) | 0.019
KIF13A isoform 4 (UniProt Q9H1H9) | -0.363
MFSD1 isoform 6 (UniProt Q9H3U5) | 0.035
LMBRD1 (UniProt Q9NUN5) | -0.003
MAP4 isoform 5 (UniProt P27816) | 0.096
MFSD12 isoform 3 (UniProt Q6NUT3) | 0.17
LSR isoform 3 (UniProt Q86X29) | 0.052

These targets were tested with C[C@@H](Oc1cc(-c2cnn(C3CCNCC3)c2)cnc1N)c1c(Cl)ccc(F)c1Cl [crizotinib] in the same assay as above.
Method in brief: as §1

Target | log2 fold change
ITPRID2 (UniProt P28290) | -0.201
LAMP2 isoform 2 (UniProt P13473) | -0.424 (active)
MFSD8 (UniProt Q8NHS3) | -0.013
MAP2K5 (UniProt Q13163) | -0.012
MGRN1 isoform 2 (UniProt O60291) | -0.015
IKZF1 (UniProt R9R4D9) | 0.028
KIZ (UniProt Q2M2Z5) | -0.032
MAPRE3 isoform 2 (UniProt Q9UPY8) | 0.22
MAPK7 (UniProt Q13164) | 0.773 (active)
LRRFIP1 isoform 4 (UniProt Q32MZ4) | 0.012
LDLRAP1 (UniProt Q5SW96) | 0.004
MBLAC1 (UniProt A4D2B0) | 0.038
MAPK11 (UniProt Q15759) | -0.115
ING5 (UniProt Q8WYH8) | -0.36
MAGEA8 (UniProt P43361) | -0.003

What follows are targets tested with C[C@@H]1COCCN1C2=NC(=NC(=C2)C3(CC3)S(=O)(=O)C)C4=C5C=CNC5=CC=C4 in the same assay as above.
Method in brief: as §1

Target | log2 fold change
ITPRID2 (UniProt P28290) | 0.229
LAMP2 isoform 2 (UniProt P13473) | 0.119
MFSD8 (UniProt Q8NHS3) | 0.04
MFAP3 (UniProt P55082) | 0.045
LEPROT (UniProt O15243) | -0.149
MAGED1 isoform 2 (UniProt Q9Y5V3) | 0.096
ITM2C (UniProt Q9NQX7) | 0.239
MAP4K5 (UniProt Q9Y4K4) | 0.072
MFSD1 isoform 6 (UniProt Q9H3U5) | 0.076
LMBRD1 (UniProt Q9NUN5) | 0.111
MAPK7 (UniProt Q13164) | 0.03
KXD1 (UniProt Q9BQD3) | 0.118
LRRFIP1 isoform 4 (UniProt Q32MZ4) | 0.175
MAP4 isoform 5 (UniProt P27816) | -0.159

The targets below were run with C[C@H](C1=CC=C(C=C1)C(=O)NC2=C3C=CNC3=NC=C2)N in the same assay as above.
Method in brief: as §1

Target | log2 fold change
LAMP2 isoform 2 (UniProt P13473) | -0.051
IKZF1 isoform 2 (UniProt Q13422) | 0.059
MFSD8 (UniProt Q8NHS3) | -0.023
IGFBP6 (UniProt P24592) | -0.035
MAP2K5 (UniProt Q13163) | 0.072
MAP4K2 (UniProt Q12851) | -0.129
LEPROT (UniProt O15243) | 0.083
MAP4K4 isoform 6 (UniProt O95819) | -0.305
MAGED1 isoform 2 (UniProt Q9Y5V3) | 0.205
MGRN1 isoform 2 (UniProt O60291) | 0.225
ITM2C (UniProt Q9NQX7) | 0.137
IKZF1 (UniProt R9R4D9) | -0.078
KIZ (UniProt Q2M2Z5) | -0.115
MAP4K5 (UniProt Q9Y4K4) | 0.24
KIF13A isoform 4 (UniProt Q9H1H9) | -0.019
MAPRE3 isoform 2 (UniProt Q9UPY8) | 0.06
MFSD1 isoform 6 (UniProt Q9H3U5) | -0.03
LMBRD1 (UniProt Q9NUN5) | -0.14
KXD1 (UniProt Q9BQD3) | -0.009
LRRFIP1 isoform 4 (UniProt Q32MZ4) | 0.59
MBLAC1 (UniProt A4D2B0) | -0.007
MFSD12 isoform 3 (UniProt Q6NUT3) | -0.213
LSR isoform 3 (UniProt Q86X29) | -0.138
ING5 (UniProt Q8WYH8) | -0.018
MAGEA8 (UniProt P43361) | 0.134
